Consider 40 sequences from the supplement of paper PMC10338343.

± gives the standard deviation.

The subject of one experiment is MILI (PIWIL2) piRISC loaded with L1MC piRNA (26 nt). The experiment is described as follows: pre-steady-state target cleavage rate (min^-1); guide: L1MC piRNA 5'p-UAACUAAAUACUAUGCAAGCUGUAGG; MIWI and MILI are mouse PIWI proteins and EfPiwi is from a freshwater sponge; tags in brackets are library labels; higher = faster piRNA-guided slicing of the target. As to conditions: auxiliary factor: 500 nM mouse GTSF1. The procedure, abridged:
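Cleave-'n-Seq: a transcribed, DNA-blocked target RNA library (0.1 nM) was mixed with 1 nM active affinity-purified piRISC carrying one synthetic guide, with or without 500 nM GTSF1 partner protein, in HEPES–potassium acetate buffer at 33 °C for 0–8 or 0–960 min. Uncleaved targets were sequenced and normalised to depth and to weakly complementary targets. Three trials were pooled, and k3 was capped at 0.0001 min^-1. The pre-steady-state cleavage rate came from a burst-and-steady-state fit.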
With UCCUGGUACAGCUUGCAUAGUUUUUAGAAA, the “pre-steady-state target cleavage rate” value worked out at 0.0221 ± 0.011.

For the sequence UCCUGGAUGUCCUAGCAUAGAAUUUAGUUA, the “pre-steady-state target cleavage rate” value worked out at 0.00538 ± 0.004.

Take UCCUGGAUGUCGAACGUAACUAUAUAGUUA: the “pre-steady-state target cleavage rate” value was less than 0.0001.

Regarding UCCUGCUACAGCUUGCAUACUAUAUAGUUA, the “pre-steady-state target cleavage rate” value stood at 0.0515 ± 0.015.

For the sequence UCCUGCUACUCGUUGCAUAGUAUUUACAAA, the “pre-steady-state target cleavage rate” value came to 0.0703 ± 0.016.

Turning to UCCUGGUAGAGCUUGCAUAGUAUUUACUUA, the “pre-steady-state target cleavage rate” value came out at 0.0436 ± 0.012.

Consider UCCUGGUACAGCUUGCAUAGUUUUUUCAAA, for which the “pre-steady-state target cleavage rate” value worked out at 0.0153 ± 0.0075.

UCCUGCUACAGCUUCCAUAGUUUUUAGUUA: the “pre-steady-state target cleavage rate” value amounted to 0.0226 ± 0.01.

As for UCCUGCUACAGCUUGCAAUGUAUUUACAAA, the “pre-steady-state target cleavage rate” value was determined as 0.0477 ± 0.014.

Turning to UCCUGGAUGUCGAUGCAUAAUAUUUAGUUA, the “pre-steady-state target cleavage rate” value was 0.0556 ± 0.013.

In the case of UCCUGGAUCAGCUUGCAUUGUAUUUACAAA, the “pre-steady-state target cleavage rate” value was determined as 0.0117 ± 0.005.

For UCCUGGAACAGCUUGCAUAGUUUUUUCAAA, the “pre-steady-state target cleavage rate” value amounted to 0.00594 ± 0.0037.

As for UCCUGGAUGUCGUUGCAUAGUAUUUAGAUA, the “pre-steady-state target cleavage rate” value amounted to 0.0436 ± 0.017.

Take UCCUGGUACAGCUUGCAUAGUUUUUUGUUA: the “pre-steady-state target cleavage rate” value turned out to be 0.0564 ± 0.015.

For UCCUGGUACAGCUUGCAUAGUAUUAUGAAA, the “pre-steady-state target cleavage rate” value is 0.00782 ± 0.0056.

Turning to UCCUGGAUGAGCUUGCAUAGAAUUAAGUUA, the “pre-steady-state target cleavage rate” value turned out to be 0.00512 ± 0.0037.

As to UCCUGGAUGUCGAAGCUUAGUAUUUAGUUA, the “pre-steady-state target cleavage rate” value stood at 0.00685 ± 0.0029.

In the case of UCCUGGAACACCUUGCAUAGUUUUUAGUUA, the “pre-steady-state target cleavage rate” value was determined as 0.0237 ± 0.0067.

In the case of UCCUCCUACACCUUGCAUAGUAUUUUCAAA, the “pre-steady-state target cleavage rate” value stood at 0.0721 ± 0.021.

Regarding UCCUGGAUGAGCUUGGAUAGUAUUUUGUUA, the “pre-steady-state target cleavage rate” value was 0.141 ± 0.029.

On to UCCUCCUACUCGUUGCAUAGUAUUUUCAAA, for which the “pre-steady-state target cleavage rate” value stood at 0.0494 ± 0.013.

Turning to UCCUCCUACUCCUUGCAUAGUAUUUACAAA, the “pre-steady-state target cleavage rate” value worked out at 0.0842 ± 0.022.

Turning to UCCUGGAUGUGCAACCAUAGUAUUUAGUAA, the “pre-steady-state target cleavage rate” value worked out at 0.00554 ± 0.0027.

Turning to UCCUGGAUCAGCUUGCAUAGUAAUUACAAA, the “pre-steady-state target cleavage rate” value worked out at 0.145 ± 0.04.

Turning to UCCUGGAUGUGCUUGCAUAGUAUUUUCUUA, the “pre-steady-state target cleavage rate” value is 0.00861 ± 0.005.

As for UCCUCCUACAGCUUCGUUAGUAUUUAGAAA, the “pre-steady-state target cleavage rate” value is 0.0202 ± 0.0065.

Regarding UCCUGGAACAGCUUGCUAAGUAUUUAGUAA, the “pre-steady-state target cleavage rate” value came out at 0.0296 ± 0.01.

As for UCCUGGAUGUCGAACGUUGAGUAUUUAGUUA, the “pre-steady-state target cleavage rate” value is less than 0.0001.

UCCUGGAACAGCUUGCAUUAGUAUUUAGUUA: the “pre-steady-state target cleavage rate” value is 0.0128 ± 0.0055.

With UCCUGGAUGUCGAUGCAAUAGUAUUUAGUUA, the “pre-steady-state target cleavage rate” value stood at 0.00497 ± 0.0023.

With UCCUGGAUGUCGAACCAUAGAAUUUUGUUA, the “pre-steady-state target cleavage rate” value is 0.251 ± 0.13.

As for UCCUGGAUGUGCUUGCAUGUAUUUAGUUA, the “pre-steady-state target cleavage rate” value was determined as 0.00502 ± 0.0043.

In the case of UCCUCCUACACGUUGCAUAGUAUUUUCAAA, the “pre-steady-state target cleavage rate” value was 0.0568 ± 0.017.

Turning to UCCUGGAUGUCGAAGCAUAGUAUUGUAGUUA, the “pre-steady-state target cleavage rate” value was found to be 0.00801 ± 0.0041.

The same experiment, now with this note: auxiliary factor: none (no GTSF1).
Consider UCCUGGAUGUCGAACCAUAGUAUUUAGUGUA, for which the “pre-steady-state target cleavage rate” value is less than 0.0001.

As for UCCUGGAUGUCGAACGUAAGUAAUUAGUUA, the “pre-steady-state target cleavage rate” value was less than 0.0001.

Consider UCCUGGAUGUCGAACGAUAGUUAUUUAGUUA, for which the “pre-steady-state target cleavage rate” value was less than 0.0001.

As to UCCUGGAUGUCGAAGCAUAGUAAUAAGUUA, the “pre-steady-state target cleavage rate” value is less than 0.0001.

Regarding UCCUGGAUGUCGAACGAUAGUAUUUACAUA, the “pre-steady-state target cleavage rate” value is less than 0.0001.

On to UCCUGGAUGUCGAACGUAUCUUAUUAGUUA, for which the “pre-steady-state target cleavage rate” value is less than 0.0001.
